Laboratory results: the supplement of paper PMC3545927
This is one part of the list. The true hit rate is not given.

Molecular target: furin, P09958
Experiment: furin cleavage Z-score vs untreated control; higher = more cleavage, active = 3.5 or more, inactive = 1 or less, 8 variable residues between constant flanks
Summary of the method: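 Reactions of 0.01 ml ran for 7.5, 15 or 30 min in 50 mM HEPES pH 7.5 with CaCl2 and NaCl, at 1:10 enzyme:substrate. In them, purified furin acted on bead-held 8-mer peptides fused to a cDNA oligonucleotide. The cleavage Z-score was obtained by lowess-adjusting log sequencing counts of released DNA against furin-free reactions and scaling by median absolute deviation.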

Sequence of furin, P09958 (P09958 whole entry): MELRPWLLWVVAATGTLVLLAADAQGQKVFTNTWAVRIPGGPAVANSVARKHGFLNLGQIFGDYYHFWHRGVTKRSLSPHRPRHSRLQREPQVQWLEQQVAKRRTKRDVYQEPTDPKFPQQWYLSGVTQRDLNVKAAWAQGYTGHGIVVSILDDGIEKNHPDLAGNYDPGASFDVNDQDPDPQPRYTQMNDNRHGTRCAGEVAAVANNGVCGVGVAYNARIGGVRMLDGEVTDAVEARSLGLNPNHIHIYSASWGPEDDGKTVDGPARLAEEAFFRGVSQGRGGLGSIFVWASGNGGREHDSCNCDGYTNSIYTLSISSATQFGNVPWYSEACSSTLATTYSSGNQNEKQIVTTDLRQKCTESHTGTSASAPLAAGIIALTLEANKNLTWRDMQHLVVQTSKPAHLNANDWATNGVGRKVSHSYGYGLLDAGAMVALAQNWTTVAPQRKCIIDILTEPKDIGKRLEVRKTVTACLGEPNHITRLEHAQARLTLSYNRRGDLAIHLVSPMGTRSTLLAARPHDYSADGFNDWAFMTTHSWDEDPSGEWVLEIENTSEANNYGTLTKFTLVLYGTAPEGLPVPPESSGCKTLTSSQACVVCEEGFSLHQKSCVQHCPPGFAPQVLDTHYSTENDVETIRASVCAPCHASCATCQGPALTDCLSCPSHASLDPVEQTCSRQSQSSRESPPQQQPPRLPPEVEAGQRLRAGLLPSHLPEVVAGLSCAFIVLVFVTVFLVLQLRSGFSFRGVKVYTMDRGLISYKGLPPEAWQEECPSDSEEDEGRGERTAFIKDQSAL

| Sequence | furin cleavage Z-score (7.5 min) | furin cleavage Z-score (15 min) | furin cleavage Z-score (30 min) |
| --- | --- | --- | --- |
| CAGVLTTSCGAGNASASA [HC1512] | -0.572 (inactive) | 0.491 (inactive) | -0.869 (inactive) |
| CAATQLRRHIAGNASASA [HC288] | -0.217 (inactive) | 0.529 (inactive) | 1.16 |
| CAYASRGIRPAGNASASA [FS-1618] | -0.625 (inactive) | -0.502 (inactive) | -1.11 (inactive) |
| CAAGARKKRAAGNASASA [FS-970] | 6.63 (active) | 6.95 (active) | 6.49 (active) |
| CAGGQRKKRAAGNASASA [FS-1125] | 8.55 (active) | 7.61 (active) | 6.45 (active) |
| CAAGARLVVLAGNASASA [HC830] | 1.19 | 0.934 (inactive) | 0.0298 (inactive) |
| CAAGAGAGAGAGNASASA [NE3] | -0.934 (inactive) | -0.656 (inactive) | -0.752 (inactive) |
| CAGGQIVGGVAGNASASA [HC174] | -1.23 (inactive) | -1.41 (inactive) | -1.78 (inactive) |
| CAAQQRKKRAAGNASASA [FS-1306] | 6.17 (active) | 6.15 (active) | 6.14 (active) |
| CASHQKKKRAAGNASASA [FS-1486] | 4.35 (active) | 2.8 | 4.35 (active) |
| CALREVPCHRAGNASASA [HC2425] | -0.109 (inactive) | -0.538 (inactive) | -0.256 (inactive) |
| CAEVPCHEPSAGNASASA [HC2372] | -0.836 (inactive) | 1.11 | -0.669 (inactive) |
| CAGAPPCVIGAGNASASA [HC443] | 1.73 | -1.15 (inactive) | -0.113 (inactive) |
| CALAGTHGLVAGNASASA [HC540] | 0.465 (inactive) | 1.56 | 0.729 (inactive) |
| CATDRSGAPTAGNASASA [HC420] | -0.957 (inactive) | -0.534 (inactive) | 0.262 (inactive) |
| CANVSVAHDGAGNASASA [HC1555] | 0.322 (inactive) | -0.558 (inactive) | 0.0108 (inactive) |
| CAALENLVILAGNASASA [HC534] | -0.644 (inactive) | -1.06 (inactive) | -0.181 (inactive) |
| CAREKRGNGWAGNASASA [FS-2254] | -0.781 (inactive) | 0.97 (inactive) | 2.15 |
| CARSLRSEFKAGNASASA [FS-3209] | -0.188 (inactive) | -0.988 (inactive) | 0.991 (inactive) |
| CARFWRSTGFAGNASASA [FS-2669] | 0.601 (inactive) | 1.09 | 0.345 (inactive) |
| CARAKKIFGWAGNASASA [FS-1680] | 1.69 | 0.732 (inactive) | 0.406 (inactive) |
| CARGARVVFKAGNASASA [FS-2930] | -2.06 (inactive) | -1.04 (inactive) | -0.554 (inactive) |
| CARIKKSKMIAGNASASA [FS-2260] | -0.171 (inactive) | 1.16 | -0.504 (inactive) |
| CARIKRAEGWAGNASASA [FS-2149] | 6.5 (active) | 7.28 (active) | 7.15 (active) |
| CARIKRMVFKAGNASASA [FS-1722] | 5.13 (active) | 5.7 (active) | 8.11 (active) |
| CARIKRAGGFAGNASASA [FS-2261] | 6.34 (active) | 8.63 (active) | 7.18 (active) |
| CADNMEECSQAGNASASA [HC1821] | -1.18 (inactive) | -0.208 (inactive) | -1.08 (inactive) |
